Tests used:
Settings in all cases: concentration: 1 μM,replicates: in singlicate; n = 1
SNARK = tested on: T1, SNARK
T1 construct: gene NUAK2

SNRK = tested on: SNRK
SRC = tested on: SRC
SRMS = tested on: SRMS
SRPK1 = tested on: SRPK1
SRPK2 = tested on: SRPK2
SRPK3 = tested on: SRPK3
STK16 = tested on: STK16
STK33 = tested on: STK33
STK35 = tested on: STK35
STK36 = tested on: STK36
STK39 = tested on: STK39
SYK = tested on: SYK
SgK110 = tested on: SgK110
TAK1 = tested on: T2, TAK1
T2 construct: gene MAP3K7

TAOK1 = tested on: TAOK1
TAOK2 = tested on: TAOK2
TAOK3 = tested on: TAOK3
TBK1 = tested on: TBK1
TEC = tested on: TEC
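Also: KINOMEscan kinase panel screen.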

Row | SMILES | %Inh (SNARK) | %Inh (SNRK) | %Inh (SRC) | %Inh (SRMS) | %Inh (SRPK1) | %Inh (SRPK2) | %Inh (SRPK3) | %Inh (STK16) | %Inh (STK33) | %Inh (STK35) | %Inh (STK36) | %Inh (STK39) | %Inh (SYK) | %Inh (SgK110) | %Inh (TAK1) | %Inh (TAOK1) | %Inh (TAOK2) | %Inh (TAOK3) | %Inh (TBK1) | %Inh (TEC)
1 | CCn1c(-c2nonc2N)nc2cncc(Br)c21 [SB-738004] | 31% | 0% | 0% | 0% | 0% | 36% | 0% | 27% | 13% | 0% | 0% | 21% | 8% | 0% | 68% | 46% | 1% | 1% | 16% | 0%
2 | Cn1ccc2ncnc(Oc3ccc(NC(=O)Nc4cccc(C(F)(F)F)c4)c(Cl)c3)c21 | 0% | 0% | 7% | 0% | 45% | 0% | 0% | 4% | 60% | 0% | 0% | 0% | 1% | 0% | 31% | 0% | 23% | 0% | 15% | 0%
3 | C[C@@H](Oc1cc(-n2cnc3cc(-c4cnn(C)c4)ccc32)sc1C(N)=O)c1ccccc1Cl [GSK580432] | 98.4% | 0% | 84% | 0% | 98.2% | 42% | 85% | 51% | 0% | 3% | 0% | 10% | 92.3% | 0% | 0% | 0% | 0% | 0% | 0% | 0%
4 | OCCn1cc(-c2cnc3nnn(Cc4ccc5ncccc5c4)c3n2)cn1 | 0% | 0% | 0% | 0% | 0% | 4% | 0% | 0% | 0% | 0% | 0% | 0% | 0% | 0% | 12% | 0% | 0% | 0% | 0% | 0%
5 | CSc1nccc(-c2c(-c3ccc(F)cc3)ncn2CCCN2CCOCC2)n1.Cl [SB-217146] | 0% | 1% | 10% | 35% | 0% | 0% | 0% | 0% | 0% | 0% | 0% | 0% | 5% | 3% | 3% | 0% | 45% | 6% | 33% | 2%
6 | C[C@@H]1CNc2c(sc3ccc4nc(-c5ccncc5)ccc4c23)C(=O)N1 | 53% | 11% | 1% | 0% | 23% | 0% | 31% | 13% | 60% | 0% | 6% | 0% | 11% | 0% | 62% | 75% | 0% | 0% | 9% | 0%
7 | Cn1ccc2ncnc(Oc3ccc(NC(=O)Nc4ccnc(C(F)(F)F)c4)c(Cl)c3)c21 | 0% | 0% | 13% | 0% | 49% | 0% | 0% | 0% | 0% | 15% | 0% | 0% | 0% | 47% | 2% | 0% | 0% | 0% | 0% | 0%
8 | O=C(Nc1cccc(C(F)(F)F)c1)c1cccc(Oc2ccc3nccn3n2)c1 | 0% | 1% | 17% | 0% | 3% | 0% | 4% | 7% | 22% | 8% | 0% | 2% | 14% | 26% | 4% | 4% | 9% | 0% | 12% | 7%
9 | FC(F)(F)c1cc(Br)cc(Nc2nccc(-c3cnn4ncccc34)n2)c1 [GW810578] | 47% | 0% | 39% | 6% | 9% | 0% | 0% | 42% | 12% | 9% | 19% | 0% | 21% | 0% | 62% | 58% | 0% | 4% | 17% | 0%
10 | CC(=O)Nc1ccc(-c2cc3ncnc(SCC(=O)O)c3s2)cc1 | 15% | 0% | 11% | 13% | 0% | 0% | 13% | 32% | 0% | 20% | 1% | 0% | 1% | 0% | 17% | 0% | 0% | 0% | 15% | 0%
11 | CN(c1cccc(CNc2nc(Nc3ccc4c(c3)CC(=O)N4)ncc2C(F)(F)F)c1)S(C)(=O)=O | 76% | 0% | 4% | 0% | 73% | 0% | 31% | 90.2% | 0% | 8% | 20% | 0% | 37% | 0% | 43% | 0% | 16% | 0% | 70% | 0%
12 | Cc1ccc(CC(=O)N2CCc3cc(-c4cn(C)c5ncnc(N)c45)ccc32)cc1 [GSK2634758] | 37% | 8% | 0% | 6% | 13% | 31% | 10% | 100% | 0% | 5% | 3% | 1% | 33% | 0% | 17% | 0% | 0% | 0% | 4% | 0%
13 | COc1cccc(CNC(=O)NC2CCN(c3ccnc(Nc4cc(OC)c(OC)c(OC)c4)n3)C2)c1 (stereo not drawn) [GSK1379765] | 45% | 0% | 24% | 0% | 39% | 0% | 73% | 64% | 0% | 8% | 0% | 10% | 9% | 0% | 0% | 0% | 0% | 0% | 36% | 13%
14 | Cl.Cl.NC[C@H](CC1CCCCC1)NC(=O)c1ccc(-c2ccnc3[nH]ccc23)s1 [GSK1581428] | 98.3% | 0% | 17% | 0% | 85% | 12% | 91.6% | 54% | 98.4% | 63% | 0% | 7% | 20% | 95.3% | 64% | 87% | 0% | 14% | 29% | 0%
15 | C[C@@H](Oc1cc(-n2cnc3ccc(-c4ccncc4)cc32)sc1C(N)=O)c1ccccc1Cl [GSK483724] | 51% | 0% | 5% | 0% | 73% | 0% | 25% | 80% | 19% | 0% | 0% | 7% | 12% | 0% | 39% | 0% | 0% | 0% | 17% | 11%
16 | Cc1ccc(Nc2ccnc(Nc3ccc4c(c3)CS(=O)(=O)C4)n2)cc1O.Cl [GW579362] | 52% | 6% | 99.9% | 87% | 99.2% | 18% | 83% | 98.5% | 89% | 22% | 92.2% | 17% | 93.2% | 0% | 99.5% | 81% | 30% | 47% | 90% | 83%
17 | CS(=O)c1ccc(-c2coc3ccc(-c4n[nH]c(=O)o4)cc23)cc1 (stereo not drawn) | 21% | 10% | 22% | 0% | 0% | 1% | 0% | 52% | 0% | 9% | 0% | 19% | 0% | 0% | 30% | 0% | 3% | 0% | 20% | 0%
18 | Cn1ccc2ncnc(Oc3ccc(NC(=O)Nc4cncc(C(F)(F)F)c4)c(Cl)c3)c21 | 0% | 0% | 5% | 0% | 73% | 0% | 0% | 4% | 8% | 0% | 0% | 0% | 0% | 9% | 11% | 0% | 0% | 0% | 0% | 0%
19 | CC(=O)c1c(-c2ccncc2)[nH]c(-c2ccncc2)c1C [GW493036] | 0% | 0% | 0% | 0% | 24% | 16% | 0% | 28% | 0% | 0% | 10% | 20% | 24% | 0% | 19% | 63% | 0% | 0% | 0% | 0%
20 | COc1cc(Nc2nccc(N3CCC(NC(=O)c4cccc(C#N)c4)C3)n2)cc(OC)c1OC (stereo not drawn) [GSK1379751] | 3% | 0% | 22% | 0% | 49% | 24% | 0% | 64% | 0% | 0% | 0% | 0% | 0% | 0% | 0% | 0% | 0% | 0% | 10% | 0%
21 | Nc1nccc(-c2ccc3c(N)n[nH]c3c2)n1 [GSK1034945] | 35% | 0% | 0% | 0% | 67% | 0% | 55% | 29% | 0% | 0% | 0% | 1% | 0% | 0% | 8% | 62% | 0% | 0% | 20% | 13%

From PMC5540273 (PLoS ONE, 2017)
